Results: the supplement of paper PMC6411743
± gives the standard deviation of the averaged measurements. About 5,400 targets were measured; listed, in parts, are those with the largest changes and a random draw of the rest.

Compound: Nc1nc2c(ncn2[C@@H]2O[C@H](COP(=O)(O)OP(=O)(O)OP(=O)(O)O)[C@@H](O)[C@H]2O)c(=O)[nH]1 [guanosine triphosphate]
Experiment: NP40-soluble protein abundance relative to vehicle (solubility fold change) (ratio); higher = more soluble protein in presence of GTP
How it was run: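 Crude Jurkat lysate, prepared by Dounce homogenisation, was exposed to eight concentrations from 0.1 to 10 mM for 10 min at room temperature and then 3 min at 37 °C. Solubilisation used 0.8% NP40 with benzonase for 60 min at 4 °C, followed by ultracentrifugation and TMT labelling of the supernatant for LC-MS/MS. After vsn normalisation of intensities, each value is the fold change against the detergent-processed vehicle within each replicate, across three independent experiments.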

Chain of UniProt Q7KZN9 (Q7KZN9 whole entry): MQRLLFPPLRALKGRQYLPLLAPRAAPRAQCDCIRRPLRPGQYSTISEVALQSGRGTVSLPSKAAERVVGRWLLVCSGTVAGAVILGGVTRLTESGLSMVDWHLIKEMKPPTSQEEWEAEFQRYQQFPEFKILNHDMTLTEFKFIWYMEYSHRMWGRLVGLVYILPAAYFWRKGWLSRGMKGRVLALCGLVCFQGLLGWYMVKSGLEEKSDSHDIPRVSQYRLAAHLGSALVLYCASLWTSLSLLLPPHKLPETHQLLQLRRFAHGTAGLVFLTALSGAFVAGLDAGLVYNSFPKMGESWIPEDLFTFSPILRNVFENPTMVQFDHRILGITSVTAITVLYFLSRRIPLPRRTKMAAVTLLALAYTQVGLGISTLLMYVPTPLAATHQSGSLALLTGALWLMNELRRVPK
Chain of UniProt Q16864 (Q16864 whole entry): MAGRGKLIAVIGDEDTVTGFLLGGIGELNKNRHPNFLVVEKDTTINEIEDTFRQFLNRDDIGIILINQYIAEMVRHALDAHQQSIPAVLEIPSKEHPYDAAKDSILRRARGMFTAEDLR
Chain of UniProt Q86U86 (Q86U86 whole entry): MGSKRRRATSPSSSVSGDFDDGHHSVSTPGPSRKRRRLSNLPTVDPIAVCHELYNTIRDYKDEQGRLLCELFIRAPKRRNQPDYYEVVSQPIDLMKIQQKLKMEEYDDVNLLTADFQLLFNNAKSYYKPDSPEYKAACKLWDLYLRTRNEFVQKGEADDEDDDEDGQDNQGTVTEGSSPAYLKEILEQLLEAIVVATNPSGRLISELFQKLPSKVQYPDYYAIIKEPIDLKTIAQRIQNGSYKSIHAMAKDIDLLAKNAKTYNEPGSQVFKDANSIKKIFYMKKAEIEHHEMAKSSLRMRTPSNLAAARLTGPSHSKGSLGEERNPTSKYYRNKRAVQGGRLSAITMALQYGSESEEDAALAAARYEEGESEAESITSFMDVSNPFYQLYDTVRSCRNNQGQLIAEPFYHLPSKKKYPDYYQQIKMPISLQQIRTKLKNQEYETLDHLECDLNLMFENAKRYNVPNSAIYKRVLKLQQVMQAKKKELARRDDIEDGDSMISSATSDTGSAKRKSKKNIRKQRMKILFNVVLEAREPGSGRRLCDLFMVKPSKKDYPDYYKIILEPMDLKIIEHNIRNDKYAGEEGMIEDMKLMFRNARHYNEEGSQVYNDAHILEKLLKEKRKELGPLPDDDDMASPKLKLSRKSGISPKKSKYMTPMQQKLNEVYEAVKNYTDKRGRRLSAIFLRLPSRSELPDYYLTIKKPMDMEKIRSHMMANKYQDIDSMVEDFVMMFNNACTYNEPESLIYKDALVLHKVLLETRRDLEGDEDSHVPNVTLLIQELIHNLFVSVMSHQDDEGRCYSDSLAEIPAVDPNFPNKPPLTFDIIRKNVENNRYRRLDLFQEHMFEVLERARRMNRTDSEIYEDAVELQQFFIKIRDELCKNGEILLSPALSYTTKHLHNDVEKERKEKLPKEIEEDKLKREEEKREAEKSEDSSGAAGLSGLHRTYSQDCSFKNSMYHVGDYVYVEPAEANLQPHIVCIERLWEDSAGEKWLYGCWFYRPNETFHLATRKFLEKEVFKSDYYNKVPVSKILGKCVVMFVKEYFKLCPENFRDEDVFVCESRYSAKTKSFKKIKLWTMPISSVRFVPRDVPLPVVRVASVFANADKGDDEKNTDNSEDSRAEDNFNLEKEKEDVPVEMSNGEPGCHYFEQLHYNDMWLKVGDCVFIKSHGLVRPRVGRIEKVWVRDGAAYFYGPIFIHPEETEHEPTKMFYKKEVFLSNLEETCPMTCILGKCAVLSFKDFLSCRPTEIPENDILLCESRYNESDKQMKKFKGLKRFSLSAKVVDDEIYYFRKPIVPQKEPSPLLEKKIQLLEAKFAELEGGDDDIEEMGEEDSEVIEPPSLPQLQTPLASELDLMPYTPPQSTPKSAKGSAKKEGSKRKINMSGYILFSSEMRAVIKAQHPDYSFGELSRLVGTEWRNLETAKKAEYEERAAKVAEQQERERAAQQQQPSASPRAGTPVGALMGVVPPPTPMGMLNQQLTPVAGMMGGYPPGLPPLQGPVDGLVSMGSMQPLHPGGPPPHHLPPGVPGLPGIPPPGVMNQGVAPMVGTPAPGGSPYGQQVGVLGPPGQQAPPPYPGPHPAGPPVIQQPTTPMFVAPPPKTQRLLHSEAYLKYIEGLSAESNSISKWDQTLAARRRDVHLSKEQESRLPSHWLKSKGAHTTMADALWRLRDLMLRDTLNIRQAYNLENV
Chain of UniProt Q8N2K0 (Q8N2K0 whole entry): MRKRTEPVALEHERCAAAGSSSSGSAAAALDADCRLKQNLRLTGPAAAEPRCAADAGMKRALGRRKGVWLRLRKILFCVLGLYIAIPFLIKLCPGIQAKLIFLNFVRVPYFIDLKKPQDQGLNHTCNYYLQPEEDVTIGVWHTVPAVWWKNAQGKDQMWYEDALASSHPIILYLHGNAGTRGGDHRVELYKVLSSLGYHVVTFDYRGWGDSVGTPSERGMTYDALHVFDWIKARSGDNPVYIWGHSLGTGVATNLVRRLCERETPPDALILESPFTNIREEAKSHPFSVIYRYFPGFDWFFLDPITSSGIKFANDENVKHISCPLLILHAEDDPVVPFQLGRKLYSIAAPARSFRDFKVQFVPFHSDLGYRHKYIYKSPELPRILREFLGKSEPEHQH
Chain of UniProt Q6P2E9 (Q6P2E9 whole entry): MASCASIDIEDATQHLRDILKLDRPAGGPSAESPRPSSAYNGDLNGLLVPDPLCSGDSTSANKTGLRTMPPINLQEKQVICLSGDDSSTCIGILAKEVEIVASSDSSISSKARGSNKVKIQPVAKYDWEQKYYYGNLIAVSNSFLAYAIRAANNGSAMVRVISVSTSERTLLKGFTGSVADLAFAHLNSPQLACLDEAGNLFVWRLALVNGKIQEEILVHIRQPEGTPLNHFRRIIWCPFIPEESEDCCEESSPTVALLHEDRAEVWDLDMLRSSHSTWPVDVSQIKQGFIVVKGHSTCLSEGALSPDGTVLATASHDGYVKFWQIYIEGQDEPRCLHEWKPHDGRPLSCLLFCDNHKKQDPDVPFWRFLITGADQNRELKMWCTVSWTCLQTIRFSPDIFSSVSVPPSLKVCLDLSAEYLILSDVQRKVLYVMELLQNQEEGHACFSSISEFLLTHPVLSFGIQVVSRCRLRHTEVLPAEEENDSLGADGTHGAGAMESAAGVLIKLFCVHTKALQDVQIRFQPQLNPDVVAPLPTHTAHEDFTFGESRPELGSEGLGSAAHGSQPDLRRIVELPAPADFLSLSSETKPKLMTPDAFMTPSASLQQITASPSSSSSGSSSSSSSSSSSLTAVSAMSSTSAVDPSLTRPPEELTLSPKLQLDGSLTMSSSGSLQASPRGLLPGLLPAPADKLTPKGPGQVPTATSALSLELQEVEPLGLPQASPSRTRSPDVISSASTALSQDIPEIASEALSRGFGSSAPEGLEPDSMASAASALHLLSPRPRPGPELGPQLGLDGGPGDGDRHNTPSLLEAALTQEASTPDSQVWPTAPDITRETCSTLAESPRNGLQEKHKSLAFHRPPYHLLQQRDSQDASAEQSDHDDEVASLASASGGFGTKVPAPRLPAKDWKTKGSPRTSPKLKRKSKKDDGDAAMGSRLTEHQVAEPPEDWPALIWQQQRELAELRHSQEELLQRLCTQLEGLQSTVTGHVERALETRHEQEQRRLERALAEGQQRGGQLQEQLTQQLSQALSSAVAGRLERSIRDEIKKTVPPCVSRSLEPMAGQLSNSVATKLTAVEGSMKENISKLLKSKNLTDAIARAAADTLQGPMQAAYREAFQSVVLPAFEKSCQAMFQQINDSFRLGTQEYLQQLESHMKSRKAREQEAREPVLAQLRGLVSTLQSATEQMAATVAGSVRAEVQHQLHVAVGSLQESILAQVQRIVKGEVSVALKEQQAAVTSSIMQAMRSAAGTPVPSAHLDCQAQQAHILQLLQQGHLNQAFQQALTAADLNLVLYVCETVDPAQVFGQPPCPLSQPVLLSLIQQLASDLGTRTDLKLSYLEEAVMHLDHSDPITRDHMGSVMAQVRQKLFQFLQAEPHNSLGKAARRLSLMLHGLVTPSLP
Chain of UniProt Q86V48 (Q86V48 whole entry): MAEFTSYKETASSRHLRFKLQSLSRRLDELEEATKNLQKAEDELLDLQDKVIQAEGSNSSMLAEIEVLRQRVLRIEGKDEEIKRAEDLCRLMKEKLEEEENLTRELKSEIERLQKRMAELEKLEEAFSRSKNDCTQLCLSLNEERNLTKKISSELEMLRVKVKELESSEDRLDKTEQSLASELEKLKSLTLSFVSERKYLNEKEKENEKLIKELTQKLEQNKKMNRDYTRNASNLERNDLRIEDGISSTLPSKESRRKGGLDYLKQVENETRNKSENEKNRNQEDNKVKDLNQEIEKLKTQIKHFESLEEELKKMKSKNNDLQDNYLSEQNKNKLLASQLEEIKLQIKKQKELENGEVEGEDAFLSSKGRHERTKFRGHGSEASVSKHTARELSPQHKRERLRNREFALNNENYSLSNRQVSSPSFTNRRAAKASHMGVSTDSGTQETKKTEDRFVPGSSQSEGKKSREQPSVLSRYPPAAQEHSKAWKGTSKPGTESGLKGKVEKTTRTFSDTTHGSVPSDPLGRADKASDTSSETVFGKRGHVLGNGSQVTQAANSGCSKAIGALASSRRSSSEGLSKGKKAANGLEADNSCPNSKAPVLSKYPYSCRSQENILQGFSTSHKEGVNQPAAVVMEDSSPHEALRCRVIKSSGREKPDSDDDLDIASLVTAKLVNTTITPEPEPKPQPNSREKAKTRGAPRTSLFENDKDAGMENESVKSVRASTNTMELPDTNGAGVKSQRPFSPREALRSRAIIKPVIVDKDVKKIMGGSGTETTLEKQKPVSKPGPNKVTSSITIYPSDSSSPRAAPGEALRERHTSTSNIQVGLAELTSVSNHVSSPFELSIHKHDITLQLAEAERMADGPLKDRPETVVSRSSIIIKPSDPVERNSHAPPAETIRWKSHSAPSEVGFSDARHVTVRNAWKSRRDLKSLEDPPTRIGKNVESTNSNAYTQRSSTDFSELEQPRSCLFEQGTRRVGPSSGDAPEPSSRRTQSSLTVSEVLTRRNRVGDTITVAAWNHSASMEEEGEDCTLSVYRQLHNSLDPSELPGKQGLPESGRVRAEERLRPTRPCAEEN

Target	NP40-soluble protein abundance (concentration: 0.1mM)	NP40-soluble protein abundance (concentration: 0.5mM)	NP40-soluble protein abundance (concentration: 1mM)	NP40-soluble protein abundance (concentration: 2mM)	NP40-soluble protein abundance (concentration: 4mM)	NP40-soluble protein abundance (concentration: 6mM)	NP40-soluble protein abundance (concentration: 8mM)	NP40-soluble protein abundance (concentration: 10mM)
UniProt Q86V81	0.939 ± 0.019	0.943 ± 0.079	1.12 ± 0.036	1.25 ± 0.097	1.5 ± 0.047	1.73 ± 0.054	1.95 ± 0.1	2.52 ± 0.13
UniProt Q86U86|Q86U86-8|Q86U86-2|Q86U86-4|Q86U86-5|Q86U86-7|Q86U86-9	1.07 ± 0.048	1.14 ± 0.078	1.21 ± 0.092	1.38 ± 0.11	1.53 ± 0.12	1.61 ± 0.16	1.72 ± 0.16	1.78 ± 0.18
UniProt Q16630|Q16630-2	1.16 ± 0.012	1.64 ± 0.098	1.95 ± 0.22	2.23 ± 0.3	2.49 ± 0.41	2.58 ± 0.45	2.71 ± 0.58	2.75 ± 0.56
UniProt Q7L5D6|Q7L5D6-2	1.03 ± 0.056	0.98 ± 0.091	0.94 ± 0.047	0.975 ± 0.11	0.963 ± 0.12	0.986 ± 0.1	0.868 ± 0.053	0.887 ± 0.12
AARS2 (UniProt Q5JTZ9)	1.13 ± 0.043	1.02 ± 0.046	0.989 ± 0.052	0.998 ± 0.059	0.98 ± 0.06	0.948 ± 0.04	0.925 ± 0.03	0.925 ± 0.045
UniProt Q7KZN9|Q7KZN9-2	1.07 ± 0.024	1.05 ± 0.11	0.98 ± 0.035	0.961 ± 0.022	0.939 ± 0.052	0.924 ± 0.037	0.907 ± 0.029	0.931 ± 0.042
UniProt P84090	1.06 ± 0.1	1.02 ± 0.06	1.26 ± 0.18	1.34 ± 0.11	1.42 ± 0.16	1.54 ± 0.1	1.65 ± 0.14	1.95 ± 0.38
UniProt Q04656|Q04656-2|Q04656-3|Q04656-5	1.01 ± 0.13	1.01 ± 0.059	0.971 ± 0.096	1.01 ± 0.079	0.951 ± 0.052	1.02 ± 0.015	0.972 ± 0.11	0.924 ± 0.087
UniProt Q16864|Q16864-2	0.906 ± 0.02	0.931 ± 0.05	1.032 ± 0.01	1.04 ± 0.067	0.999 ± 0.061	1.02 ± 0.034	0.992 ± 0.073	1.02 ± 0.027
UniProt Q8N2K0|Q8N2K0-2	1.09 ± 0.011	1.04 ± 0.051	1.01 ± 0.017	1.017 ± 0.0025	1.03 ± 0.015	1.01 ± 0.023	0.997 ± 0.031	0.976 ± 0.034
UniProt Q86V48|Q86V48-2|Q86V48-3	0.953 ± 0.056	0.967 ± 0.042	1.01 ± 0.051	0.99 ± 0.097	1.03 ± 0.088	1.08 ± 0.081	1.17 ± 0.1	1.2 ± 0.11
TRAPPC6B (UniProt Q86SZ2)	1.06 ± 0.015	0.988 ± 0.077	0.954 ± 0.058	0.997 ± 0.092	0.999 ± 0.049	0.963 ± 0.088	0.885 ± 0.017	0.958 ± 0.065
UniProt P61962	1.02 ± 0.081	1.08 ± 0.089	0.988 ± 0.07	1.04 ± 0.1	1.02 ± 0.057	1.01 ± 0.092	0.946 ± 0.021	0.964 ± 0.03
UniProt Q02880|Q02880-2	1.08 ± 0.06	1.09 ± 0.065	1.21 ± 0.06	1.37 ± 0.11	1.68 ± 0.17	1.85 ± 0.27	1.99 ± 0.26	2.08 ± 0.34
EDC4 (UniProt Q6P2E9)	0.984 ± 0.029	1 ± 0.037	1.01 ± 0.045	1.01 ± 0.029	1.01 ± 0.039	1.02 ± 0.032	1.02 ± 0.057	1.04 ± 0.046
